RORgamma inh – inhibitors of mouse ROR gamma transcriptional activity. AID 2551. P51450. Potency, µM (series often up to 53.6 µM), for the others: top-dose activity change, negative = inhibition, most hits filed as inhibitors. Drosophila S2 Gal4-RORgamma UAS-luciferase reporter, 20 h. 310,000 tested, 5.4% active; note: potency is the fitted concentration of half-maximal effect; % is set by controls: 0 for no effect and ±100 for the full control effect; nearly all actives have a fitted effect of over 60% in size
Target sequence (P51450 whole entry, looked up, the tested form may be a part): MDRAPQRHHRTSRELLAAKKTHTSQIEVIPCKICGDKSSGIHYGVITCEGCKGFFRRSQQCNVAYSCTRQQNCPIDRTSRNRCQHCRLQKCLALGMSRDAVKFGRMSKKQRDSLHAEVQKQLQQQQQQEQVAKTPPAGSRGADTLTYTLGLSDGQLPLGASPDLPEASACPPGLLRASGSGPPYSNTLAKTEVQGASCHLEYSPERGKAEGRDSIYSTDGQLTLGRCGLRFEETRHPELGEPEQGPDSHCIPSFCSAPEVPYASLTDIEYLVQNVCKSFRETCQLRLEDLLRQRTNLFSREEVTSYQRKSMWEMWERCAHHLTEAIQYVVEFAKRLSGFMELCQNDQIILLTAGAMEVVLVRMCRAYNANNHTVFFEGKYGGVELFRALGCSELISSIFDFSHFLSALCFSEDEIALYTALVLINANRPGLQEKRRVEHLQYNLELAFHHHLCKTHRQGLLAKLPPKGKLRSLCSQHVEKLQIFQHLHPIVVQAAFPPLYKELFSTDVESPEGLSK
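In this cell-based reporter format, copper sulfate (700 uM final) drives Gal4–ROR gamma fusion expression from a metallothionein promoter in Drosophila Schneider cells; compounds preincubated 1 hr, reporter read after 20 hr at ambient temperature.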
BRCA1 expr up – activators of BRCA1 expression; MCF7-BRCA1-FFLuc reporter, luminescence, 48 h; response scale: scaled: vehicle 0%, 10 µM genistein 100%; Potency, µM (top dose mostly 46.1 µM), for inactives: at the highest dose activation, usual class: activators; 380,000 tested, 1.1% active; AID 624202; note: potency is the fitted concentration of half-maximal effect; nearly all actives have a fitted effect of over 80% in size
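Luminescence from a BRCA1-driven firefly luciferase in MCF7 cells was read after 48 h compound exposure at 37 C. Data normalized against DMSO and a 10microM genistein activation control, then curve-fitted across the titration.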
Giardia kill – kills Giardia lamblia | activity change, % at 7.66 µM, hits read low | AID 540267 | Giardia lamblia trophozoite viability | 340,000 tested, 0.15% active; in the data active = activity change below about -80%; inconclusive = between about -30% and that limit;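 note: parasites exposed to compound for two days anaerobically before the ATP read; % is set by controls: 0 for no effect and ±100 for the full control effect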
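ATP-content bioluminescence gauges trophozoite survival. Cells (100/well) receive compound and incubate anaerobically for 48 hrs at 37 deg C; detection reagent follows for 15-30 min at room temperature.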
ELG1 repair inh – blocks ELG1-dependent DNA repair in HEK293T cells; AID 504467; Potency, µM (top dose mostly 46.1 µM), inactives show top-dose activity change, negative = inhibition, most hits filed as inhibitors; 330,000 tested, 2.3% active; HEK293T ELG1-luciferase reporter, luminescence, 16 h; DNA damage induced by 5-fluorouridine; note: potency is the fitted concentration of half-maximal effect; % is set by controls: 0 for no effect and ±100 for the full control effect; nearly all actives have a fitted effect of over 55% in size
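In this reporter screen, reduction of luminescence relative to DMSO vehicle indicated activity. Compounds and 5-fluorouridine were added together to 2,000 cells per well, incubated for 16 hr at 37 °C, then developed with ONE-Glo.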
p53 reactivation – restores transcriptional activity of mutant p53 | H1299 p53-A138V BP100-luciferase reporter, luminescence, 24 h | Potency, µM (series often up to 92.2 µM), without a hit: at the top dose activity change, positive = activation, hits mostly activators | 320,000 tested, 0.063% active | AID 504706; note: potency is the fitted concentration of half-maximal effect; % of control where 0% means no effect; nearly all actives have a fitted effect of over 45% in size
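p53-null H1299 cells stably carrying temperature-sensitive p53-A138V and a BP100-luciferase reporter were pinned with compounds (4-point, 1:5 series) and held 24 hrs at 37 deg C. Luminescence was read 10 min after detection reagent.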
Gal4-VP16 FLuc – Gal4-VP16 reporter inhibition counter-screen. Drosophila S2 Gal4-VP16 UAS-luciferase, luminescence, 20 h. Potency, µM (top dose mostly 53.6 µM), without a hit: at the top dose activity, negative = inhibition, usual class: inhibitors. 310,000 tested, 3.5% active. AID 2546;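 note: Gal4-VP16 expression switched on by copper sulfate through the metallothionein promoter; potency is the fitted concentration of half-maximal effect; % is set by controls: 0 for no effect and ±100 for the full control effect; nearly all actives have a fitted effect of over 50% in size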
Active calls of the source: *; ? = inconclusive; · = not tested or not shown; [ ] = another dose, or the depositor's remark. Shown are actives, neighbours in structure and some others; about 7.6% of the full set was active somewhere. Unless noted, calls come from the whole dose curve; as a rule, active = well fitted curve in the direction sought with a large enough effect; inconclusive = small, poorly fitted or top-dose-only effect, or another doubt; inactive = no such curve, though single readings can be large; an effect the other way counts as inactive or inconclusive.

SMILES	RORgamma inh	BRCA1 expr up	Giardia kill	ELG1 repair inh	p53 reactivation	Gal4-VP16 FLuc
CCn1c(C)nc2cc(C(=O)NNC(=S)Nc3ccccc3Cl)ccc21	11.2µM*	3.98µM*	-5.3	?	?	20µM*
COc1ccc(C/C(C)=N/NS(=O)(=O)c2ccc(Br)cc2)cc1	10µM*	6.9%	-9.5	?	-2.9%	?
COc1ccc(NC(=O)Nc2cccc(C)n2)c(OC)c1	-0.4%	88.6%	-16.2	?	5.5%	-1.0%
CCNC(=S)NCc1ccc(Cl)cc1	·	-2.5%	5.1	·	·	·
NC(=O)c1ccsc1NC(=O)CSc1ccccc1F	?	11.2µM*	-0.7	?	?	0.7%
CCOC(=O)c1[nH]c(C)c(C(=O)NCC2CCCO2)c1C (configuration not stated)	31.4%	1.2%	3.5	0.731µM*	0.1%	21.7%
CCOC(=O)c1ccc(N2C(=O)CC(N3CCC(C(N)=O)(N4CCCCC4)CC3)C2=O)cc1 (configuration not stated)	?	-16.2%	5.4	-0.4%	-3.6%	?
COc1cc(-c2cc(C(=O)Nc3cc(S(=O)(=O)N4CCOCC4)ccc3O)c3ccccc3n2)cc(OC)c1OC	·	-28.1%	-14.0	14.6µM*	-8.0%	·
COc1cccc(-c2ncc3ccccc3c2COC(=O)c2ccc(C(F)(F)F)cc2)c1	·	-8.5%	3.9	20.6µM*	3.4%	·
Cc1cccc(OCC2=NS(=O)(=O)c3ccccc3N2)c1	26.5%	11.2µM*	-4.7	0.0%	19.9%	-8.6%
COc1cc(C(C)=O)ccc1OCC(=O)Nc1ccccc1N1CCCCC1	·	-64.7%	-3.9	5.17µM*	-4.8%	·
O=C(Nc1cccc(-c2cccc(Cl)c2)c1)C1CCN(Cc2ccccn2)CC1	20µM*	-44.1%	1.6	-1.6%	17.0%	?
COc1cc2c(cc1OC)CN(C(=S)Nc1cccc(Cl)c1C)CC2	?	-20.6%	26.0	-9.2%	-1.5%	-15.1%
Cc1cccc(C)c1NC(=O)COn1nnc2ccc(C(F)(F)F)cc21	-9.9%	-5.1%	-4.6	-7.2%	-9.4%	2.6%
COc1cccc(-c2cc(C(F)(F)F)n3nc(C(=O)N4CCCCC4c4cccnc4)cc3n2)c1 (configuration not stated)	22.1%	-70.7%	-6.7	20.6µM*	0.7%	-8.5%
COc1ccc(C(CC(=O)O)NC(=O)c2cc3ccccc3oc2=O)cc1OC (configuration not stated)	·	-6.5%	·	·	·	·
N#Cc1c(N)nc(SCC(=O)C23CC4CC(CC(C4)C2)C3)c(C#N)c1-c1ccc(Cl)cc1	0.0%	-51.7%	-16.6	?	5.0%	5.4%
O=C(Cc1ccccc1)N1CCCC(c2nc(-c3ccc(S(=O)(=O)N4CCCC4)cc3)no2)C1 (configuration not stated)	10.5%	-61.6%	3.6	?	-1.3%	-3.7%
CCOc1cnn(-c2cc(Oc3ccc(C)cc3)ncn2)c(=O)c1Cl	4.1%	7.3%	-9.6	8.8%	-7.3%	3.9%
CCN(CC(=O)Nc1ccc(NC(C)=O)cc1)C(=O)/C=C/c1c(C)nn(-c2ccc(F)cc2)c1C	-25.0%	-32.9%	2.8	8.2µM*	-5.7%	10.7%
CN(C(=S)Oc1ccc(C(=O)Nc2ccccc2)cc1)c1ccccc1	14.7%	-34.4%	-11.8	18.4µM*	2.3%	?
COc1ccc(-c2nc(CS(=O)CC(=O)NCc3ccc(F)cc3)c(C)o2)cc1 (configuration not stated)	?	15.5%	2.2	-8.3%	4.3%	0.7%
Cc1ccc(C(=O)Nc2nc(-c3cc(Cl)sc3Cl)cs2)cc1	2.9%	-56.6%	-27.3	9.2µM*	-3.2%	15.3%
C=CCn1c(Cc2nc3ccccc3[nH]2)n[nH]c1=S	-8.9%[0.365 µM]	10.3%	3.6	?	25.3%	·
CC(C)CC(=O)NCCc1ccncc1	12.4%	1.4%	-6.9	10.9%	1.4%	-6.4%
CC1Sc2ccc(S(=O)(=O)CCC(=O)N3CCN(c4cccc(Cl)c4)CC3)cc2NC1=O (configuration not stated)	23.9%	-44.4%	26.7	13µM*	-3.5%	?
Cc1ccc(-c2csc(NC(=O)CSc3nc(C)cs3)n2)cc1	-20.8%	11.2µM*	-4.6	?	?	-0.8%

Screens as filed in PubChem.
